# Experimental data from PubChem BioAssay (NCI).
# This is part of a sample that, as a whole, favours compounds with a hit. Of some 83,000 tested, about 20% had one in any assay.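 Note: values are percent growth. 100 is the growth of untreated cells, values between 100 and 0 indicate rising inhibition; between -100 and 0 indicates cell death.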 Unmarked numbers belong to inactive results. The source made the active and inactive calls. How the source made its calls: active means growth percent below 10; inactive means the rest.
# Legend:
# Assay in all cases: NCI-60 one-dose screen, 48 h (100 = growth as untreated, 0 = no growth, -100 = all killed)
# Details in all cases: 10 µM unless noted
# DU-145 prostate = system: DU-145 prostate
# K-562 leukemia = system: K-562 leukemia
# MALME-3M melanoma = system: MALME-3M melanoma
# MDA-MB-231 breast = system: MDA-MB-231 breast
# RXF 393 renal = system: RXF 393 renal
# SF-268 CNS = system: SF-268 CNS
# SF-295 CNS = system: SF-295 CNS
# SF-539 CNS = system: SF-539 CNS
# UACC-257 melanoma = system: UACC-257 melanoma
# M14 melanoma = system: M14 melanoma
# HCT-15 colon = system: HCT-15 colon
# HT29 colon = system: HT29 colon
# SNB-75 CNS = system: SNB-75 CNS
# SNB-19 CNS = system: SNB-19 CNS
# U251 CNS = system: U251 CNS
# PC-3 prostate = system: PC-3 prostate
# SK-MEL-5 melanoma = system: SK-MEL-5 melanoma
# UACC-62 melanoma = system: UACC-62 melanoma
# LOX IMVI melanoma = system: LOX IMVI melanoma
# SK-MEL-28 melanoma = system: SK-MEL-28 melanoma
SMILES,growth (DU-145 prostate),growth (K-562 leukemia),growth (MALME-3M melanoma),growth (MDA-MB-231 breast),growth (RXF 393 renal),growth (SF-268 CNS),growth (SF-295 CNS),growth (SF-539 CNS),growth (UACC-257 melanoma),growth (M14 melanoma),growth (HCT-15 colon),growth (HT29 colon),growth (SNB-75 CNS),growth (SNB-19 CNS),growth (U251 CNS),growth (PC-3 prostate),growth (SK-MEL-5 melanoma),growth (UACC-62 melanoma),growth (LOX IMVI melanoma),growth (SK-MEL-28 melanoma)
CCN1CCN(CCNc2nccc(-c3c(-c4ccc(F)c(OC)c4)nc4sccn34)n2)S1(=O)=O,84.1%,54.4%,-7.64% (active),50.8%,45%,79%,90.5%,99.1%,30.7%,20.7%,94.6%,73.1%,74%,93%,76.8%,74.1%,41.4%,15.5%,40.3%,27.2%
COc1cc(OC)cc(-c2ccc(-c3ccc(C(=N)N)o3)o2)c1,60.2%,4.64% (active),71.3%,0.981% (active),58.2%,62.6%,86.3%,73.1%,45.4%,25.1%,-6.9% (active),8.19% (active),87.6%,51.3%,8.25% (active),71.2%,76%,-3.63% (active),-64.1% (active),87.8%
COc1ccc(Cn2cc3c(c2-c2ccccc2)CCc2cnoc2-3)cc1,-4.72% (active),13.7%,70.2%,10.4%,24.8%,16%,23.2%,-12.8% (active),78.8%,16.8%,16.7%,11.7%,44.2%,39.8%,29.4%,27.4%,-10% (active),24%,29.6%,56.4%
O=C(Cc1ccccc1)Nc1cccc(N=Cc2ccccc2O)c1,93.1%,98.7%,106%,114%,111%,84%,100%,101%,105%,107%,102%,113%,73.8%,99.2%,94.3%,93.4%,106%,101%,100%,111%
CCOC(=O)c1cc(C(=O)c2cc(OC)c(OC)c(OC)c2)n2ccccc12,24.9%,11.5%,35.6%,37.9%,-0.358% (active),55.7%,21.3%,-6.66% (active),50.1%,-21.8% (active),29%,1.16% (active),32.9%,43.4%,21.6%,22.1%,37.7%,37.8%,47%,72.3%
O=C(NNC(=O)c1nc2cc(F)ccc2n2cccc12)c1cnccn1,44.5%,18.2%,37.7%,37.4%,66.4%,34.8%,21.6%,29.6%,53.6%,23.4%,24.3%,31.2%,77.1%,33%,20.3%,43.7%,42.7%,19.6%,26.7%,36.4%
Oc1c(CN2CCOCC2)cc(COCc2ccccc2)c2cccnc12,38%,14.8%,21.2%,43.1%,58.5%,23.7%,30.8%,4.65% (active),-9.19% (active),12%,20.5%,88.2%,49.5%,35.7%,11%,31.4%,-12.3% (active),-25.7% (active),12.5%,36.3%
CC(C)(C)n1cc(-c2ccnc(NCCNS(=O)(=O)c3ccc(O)cc3)c2)c(-c2cccc(O)c2)n1,106%,56.1%,96.9%,111%,108%,94.4%,101%,95.3%,99.1%,110%,107%,76.9%,74.4%,98.5%,82.4%,101%,79.7%,101%,106%,98.9%
O=C1c2ccccc2C(=O)c2c1c(C(=O)NCc1ccccc1)c1ccccn21,104%,84.5%,108%,96.8%,104%,104%,98.1%,104%,90.2%,105%,114%,80.6%,94.9%,93.9%,93.6%,95.4%,99.6%,92.2%,103%,113%
CCOC(=O)C(=CNc1cnc(Nc2ccc(N3CCOCC3)cc2)nc1Oc1ccc(OC)cc1)C(=O)OCC,73%,49.2%,39%,59.7%,89.2%,69.7%,75.9%,24.7%,87.4%,63.7%,69.4%,40.6%,-14.3% (active),41.7%,-19.4% (active),67.7%,74%,47.1%,39.3%,76.6%
CCOC(=O)c1nn(CC(O)c2ccccc2)c(NC(=O)Nc2cccc(F)c2)c1C (stereo not given),94.4%,92.4%,100%,90%,107%,95.4%,92.2%,102%,86.8%,103%,98%,101%,108%,97.3%,92%,92.5%,96.7%,80.8%,98.4%,113%
COc1cccc(/C=N/NC(=O)c2ccccc2N2CCCC2)c1O,68%,13.6%,75.7%,47.8%,63.8%,38.8%,86.2%,61.8%,-29.8% (active),48.5%,19.4%,69.3%,67.4%,65.8%,46.7%,72%,58.4%,42.5%,25.4%,72.1%
Cc1ncc(C(=O)Nc2ccc(CN3CCN(C)CC3)c(C(F)(F)F)c2)cc1C#Cc1cnc(N)c2ncccc12,34%,-59.5% (active),-79% (active),-78.9% (active),-18.9% (active),29.8%,48.8%,29.8%,30.6%,-79.9% (active),20%,-13.8% (active),50.9%,81%,45.7%,5.19% (active),-59.3% (active),7.13% (active),-3.58% (active),-77.4% (active)
O=C(Nc1ncc(Cc2cc(C(F)(F)F)ccc2Cl)s1)c1cccs1,72.7%,10.7%,50.7%,77.8%,42.7%,63.9%,41%,79.7%,73.3%,49.3%,21.9%,18.6%,72%,65%,42.5%,50.1%,37.7%,46.1%,58.8%,67.5%
